Measured values taken from the supplement of paper PMC10849652.
Of roughly 7,900 targets only a part is listed; those with a hit were picked by preference. About 0.6% of all pairs of compound and target were hits.

What follows are compounds tested against AAGAB (UniProt Q6PD74) (assay: log2 fold change, soluble protein after heating vs DMSO (PISA); higher = thermal stabilisation; K562 cells, 10 uM, 30 min; active = over 0.2 and 3.5 SD of the protein, either way, in both replicates (recomputed)).
AAGAB, sequence (Q6PD74 whole entry, looked up): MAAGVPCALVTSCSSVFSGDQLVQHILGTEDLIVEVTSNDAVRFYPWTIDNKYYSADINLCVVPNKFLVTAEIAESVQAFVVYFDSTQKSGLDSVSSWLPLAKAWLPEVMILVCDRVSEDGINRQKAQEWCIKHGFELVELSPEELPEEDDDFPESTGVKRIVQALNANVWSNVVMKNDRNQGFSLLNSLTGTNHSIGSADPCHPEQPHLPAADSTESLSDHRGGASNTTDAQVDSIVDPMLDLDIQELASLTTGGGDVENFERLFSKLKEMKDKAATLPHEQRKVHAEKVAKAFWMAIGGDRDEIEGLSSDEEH
Summary of the method: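 Soluble protein was defined as the supernatant after 21,000xg for 90 min. It came from K562 cells at 2×10^6 cells/mL given 10 μM compound for 30 min, heated in aliquots for 3 min across 48°C-58°C, pooled, and extracted in PBS with 0.5% NP-40 at 4°C, and was quantified by TMTpro 16plex LC-MS/MS with equalised channel sums. Thermal stability against control samples, from duplicates, is reported as log2 fold change.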

log2 fold change, inactive:
NC(=O)c1ccc2nc(-c3ccc(Oc4ccc(Cl)cc4)cc3)[nH]c2c1 -0.068
FC(F)(F)c1ccc(/C=C/c2nc(COc3ccc(CCCCn4ccnn4)cc3)co2)cc1 [mubritinib] 0.017
COc1cc2nc(-c3cc(F)ccc3O)nc(N[C@@H]3CNC[C@H]3C(C)(C)O)c2cc1OC -0.064
Cn1c2cc(S(C)=O)sc2c2cnn(Cc3cccc(N)c3)c(=O)c21 (stereo unspecified) 0.125
C[C@@H](N)c1ccc(C(=O)Nc2ccnc3[nH]ccc23)cc1 0.084
Oc1cc(-c2nc(-c3ccccc3)[nH]c2-c2ccncc2)ccc1Cl 0.066
CS(=O)(=O)CCNCc1ccc(-c2ccc3ncnc(Nc4ccc(OCc5cccc(F)c5)c(Cl)c4)c3c2)o1 [lapatinib] -0.038
CC1=C(C(=O)Nc2cc3cn[nH]c3cc2F)C(c2ccc(C(F)(F)F)cc2)CC(=O)N1 (stereo unspecified) -0.004
COC(=O)[C@H](CCSC)NC(=O)c1ccc(NC[C@@H](N)CS)cc1-c1ccccc1 -0.029
CC(C)c1cnn2c(NCc3ccccc3)cc(NCCCCCCN)nc12 -0.099
CO[C@H]1C[C@@H]2CC[C@@H](C)[C@@](O)(O2)C(=O)C(=O)N2CCCC[C@H]2C(=O)O[C@H]([C@H](C)C[C@@H]2CC[C@H](n3cnnn3)[C@H](OC)C2)CC(=O)[C@H](C)/C=C(\C)[C@@H](O)[C@@H](OC)C(=O)[C@H](C)C[C@H](C)/C=C/C=C/C=C/1C [zotarolimus] -0.093
